Data on four molecules can be found in PubChem BioAssay (Tox21).

Results filed as inconclusive are left out. The source made the active and inactive calls. Unless noted, calls come from the whole dose curve.

Assay [1] in a line: qHTS assay to identify small molecule antagonists of the sonic hedgehog signaling (Shh) pathway (AID 1259369). Note: nearly all actives have a fitted effect of over 45% in size. Note: potency is the fitted concentration of half-maximal effect. The note with it: NIH/3T3 Gli1-Luc reporter, Shh antagonist, luminescence 24 h; series mostly up to 92.4 µM. The gist of the method: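 NIH/3T3 stable Gli1-Luc clone, 2,000 cells/well, 4hr settle; cpd + conditioned medium 24hr; Luc reagent 30min RT; luminescence.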
In general terms: Quantitative high-throughput screening tests each substance at several concentrations.

Assay [2] can be described thus: qHTS assay to identify small molecule agonists of the androgen receptor (AR) signaling pathway in the presence of an antagonist - cell viability counter screen (AID 1259379; active = well fitted curve in the direction sought with a large enough effect in the repeat runs; an effect the other way counts as inactive or inconclusive;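 note: MDA-kb2 human breast cancer cells carrying an MMTV luciferase reporter; nearly all actives have a fitted effect of over 25% in size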). To be noted: MDA-kb2 viability, CellTiter-Fluor, 16 h; series mostly up to 92.4 µM. The gist of the method: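 MDA-kb2 viability measured by CellTiter-Fluor fluorescence in the same wells as the luciferase signal; nilutamide 3.0uM final; 15-point compound titration; 16 hr at 37C.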

Assay [3] in a line: qHTS assay to identify small molecule agonists of the estrogen receptor beta (ER-beta) signaling pathway - cell viability counter screen (AID 1259380; active = well fitted curve in the direction sought with a large enough effect in the repeat runs; an effect the other way counts as inactive or inconclusive; note: nearly all actives have a fitted effect of over 30% in size; note: potency is the fitted concentration of half-maximal effect). The note with it: ER-beta-bla HEK293T viability, CellTiter-Glo luminescence, 16 h; series mostly up to 92.4 µM. The gist of the method:
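Measured: luminescence from CellTiter-Glo after 30 min at room temperature, added to wells already read for the LiveBLAzer FRET reporter (2 hr substrate); ER-beta-UAS-bla HEK293T cells had 16 hr compound treatment at 37C, 5% CO2.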

In assay [4] the target is Androgen receptor (Homo sapiens) (UniProt P10275). Put plainly: qHTS assay to identify small molecule agonists of the androgen receptor (AR) signaling pathway in the presence of an antagonist (AID 1259381). Note: nearly all actives have a fitted effect of over 15% in size. To be noted: MDA-kb2 MMTV-luciferase, AR agonist + nilutamide, 16 h; series mostly up to 92.4 µM. The gist of the method:
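Luminescent ONE-Glo read, 30min at room temperature, follows 16hr compound exposure (15 concentrations) of MDA-kb2 cells at 37C, 0% CO2, with nilutamide added at 3.0uM final.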

Assay [5] can be described thus: qHTS assay to identify small molecule antagonists of the estrogen receptor beta (ER-beta) signaling pathway - cell viability counter screen (AID 1259382; active = well fitted curve in the direction sought with a large enough effect in the repeat runs; an effect the other way counts as inactive or inconclusive;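 note: HEK293T cells carrying ER-beta-UAS-bla reporter stimulated with estradiol; nearly all actives have a fitted effect of over 55% in size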). To be noted: ER-beta-UAS-bla HEK293T viability, CellTiter-Glo luminescence, 16 h; series mostly up to 92.4 µM. The gist of the method: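 Readout: luminescence, CellTiter-Glo, same wells as bla assay. System: ER-beta-UAS-bla GripTite HEK293T, 2% charcoal-stripped FBS. Exposure: compounds plus 1nM 17-beta-estradiol, 16 hr, 37C.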

Assay [6] has as its target Estrogen receptor (Homo sapiens) (UniProt P03372). The assay is described as follows: qHTS assay to identify small molecule agonists of the estrogen receptor alpha (ER-alpha) signaling pathway in the presence of an antagonist (AID 1259383). Note: top concentration of the series differs between compounds; nearly all actives have a fitted effect of over 15% in size. The note with it: VM7Luc4E2 cells, ERE-luciferase, +ICI-182,780, 22 h; series mostly up to 92.4 µM. The gist of the method: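 Quantitative HTS confirmation: compounds titrated at 15 concentrations onto estrogen-deprived VM7Luc4E2 cells carrying a four-ERE luciferase construct, with ICI-182,780 present at 10.0nM final. Signal is luminescence after 22hr exposure.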

Assay [7] in a line: qHTS assay to identify small molecule agonists or antagonists of the thyroid stimulating hormone receptor (TSHR) signaling pathway - wild type cell line counter screen (AID 1259384). To be noted: HEK293 wild type, cAMP HTRF counter-screen; series mostly up to 92.4 µM. The gist of the method: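 Wild-type Hek293 cells, 800/well, 18 h at 37C, then compound with Ro20-1724 for 30 min RT. cAMP by HTRF (cAMP-d2/anti-cAMP cryptate), 1 h RT, fluorescence read. 15 concentrations, triplicates.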

In assay [8] the target is Estrogen receptor beta (Homo sapiens) (UniProt Q92731). The assay is described as follows: qHTS assay to identify small molecule agonists of the estrogen receptor beta (ER-beta) signaling pathway (AID 1259377; active = well fitted activation curve with a large enough effect in the signal ratio in the repeat runs, not every such curve was filed as active; the % refers to the signal ratio). To be noted: ER-beta-UAS-bla HEK293T, beta-lactamase FRET ratio, 16 h; series mostly up to 92.4 µM. The gist of the method: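 A UAS-controlled beta-lactamase reporter in ER-beta-UAS-bla HEK293T cells reports receptor activation. Compounds act for 16 hr at 37C in 2% charcoal-stripped serum, and a FRET substrate is read by fluorescence after 2 hours.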

Assay [9] deals with Thyrotropin receptor (Homo sapiens) (UniProt P16473). Put plainly: qHTS assay to identify small molecule antagonists of the thyroid stimulating hormone receptor (TSHR) signaling pathway (AID 1259385). Note: nearly all actives have a fitted effect of over 20% in size. To be noted: TSHR-HEK293 cAMP HTRF, TSH-stimulated antagonist mode; series mostly up to 92.4 µM. The gist of the method:
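TSHR-HEK293 cells (800/well) plated 18 h, then compounds with Ro20-1724 and TSH at 1.5 ng/mL final, 30 min at room temperature. cAMP quantified by HTRF (cAMP-d2/anti-cAMP-cryptate, 1 h); 15 concentrations in triplicate.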

Estrogen receptor (Homo sapiens), sequence (P03372 whole entry, looked up): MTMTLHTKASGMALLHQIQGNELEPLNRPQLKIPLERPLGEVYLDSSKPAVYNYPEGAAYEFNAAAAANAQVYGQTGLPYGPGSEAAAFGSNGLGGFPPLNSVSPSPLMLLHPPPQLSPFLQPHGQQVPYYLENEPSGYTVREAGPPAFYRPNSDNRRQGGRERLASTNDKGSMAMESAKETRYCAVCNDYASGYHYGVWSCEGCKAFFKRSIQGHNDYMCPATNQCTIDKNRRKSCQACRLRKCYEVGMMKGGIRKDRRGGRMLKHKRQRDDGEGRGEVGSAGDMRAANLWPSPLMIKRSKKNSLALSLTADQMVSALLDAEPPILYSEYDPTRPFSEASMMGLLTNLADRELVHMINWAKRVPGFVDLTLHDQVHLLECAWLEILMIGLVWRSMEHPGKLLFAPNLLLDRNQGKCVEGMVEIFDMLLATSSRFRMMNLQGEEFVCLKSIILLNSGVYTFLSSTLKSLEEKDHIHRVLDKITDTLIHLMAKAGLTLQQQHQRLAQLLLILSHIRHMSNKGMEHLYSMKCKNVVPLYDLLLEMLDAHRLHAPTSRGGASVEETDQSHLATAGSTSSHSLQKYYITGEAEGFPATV
Estrogen receptor beta (Homo sapiens), sequence (Q92731 whole entry, looked up): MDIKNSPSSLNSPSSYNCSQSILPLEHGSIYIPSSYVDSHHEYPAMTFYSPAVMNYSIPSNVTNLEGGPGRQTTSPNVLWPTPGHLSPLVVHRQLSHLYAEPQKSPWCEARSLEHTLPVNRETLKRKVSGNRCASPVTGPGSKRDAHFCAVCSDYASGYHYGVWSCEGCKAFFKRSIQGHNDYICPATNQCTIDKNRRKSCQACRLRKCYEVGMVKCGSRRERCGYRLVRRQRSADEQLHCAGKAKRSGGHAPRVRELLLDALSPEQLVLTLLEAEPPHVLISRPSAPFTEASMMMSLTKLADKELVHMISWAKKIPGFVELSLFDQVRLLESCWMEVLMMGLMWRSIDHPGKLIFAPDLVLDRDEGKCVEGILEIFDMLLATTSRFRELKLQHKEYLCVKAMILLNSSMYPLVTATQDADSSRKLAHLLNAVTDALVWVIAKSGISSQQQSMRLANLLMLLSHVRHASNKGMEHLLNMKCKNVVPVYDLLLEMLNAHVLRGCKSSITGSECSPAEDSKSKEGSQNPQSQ
Androgen receptor (Homo sapiens), sequence (P10275 whole entry, looked up): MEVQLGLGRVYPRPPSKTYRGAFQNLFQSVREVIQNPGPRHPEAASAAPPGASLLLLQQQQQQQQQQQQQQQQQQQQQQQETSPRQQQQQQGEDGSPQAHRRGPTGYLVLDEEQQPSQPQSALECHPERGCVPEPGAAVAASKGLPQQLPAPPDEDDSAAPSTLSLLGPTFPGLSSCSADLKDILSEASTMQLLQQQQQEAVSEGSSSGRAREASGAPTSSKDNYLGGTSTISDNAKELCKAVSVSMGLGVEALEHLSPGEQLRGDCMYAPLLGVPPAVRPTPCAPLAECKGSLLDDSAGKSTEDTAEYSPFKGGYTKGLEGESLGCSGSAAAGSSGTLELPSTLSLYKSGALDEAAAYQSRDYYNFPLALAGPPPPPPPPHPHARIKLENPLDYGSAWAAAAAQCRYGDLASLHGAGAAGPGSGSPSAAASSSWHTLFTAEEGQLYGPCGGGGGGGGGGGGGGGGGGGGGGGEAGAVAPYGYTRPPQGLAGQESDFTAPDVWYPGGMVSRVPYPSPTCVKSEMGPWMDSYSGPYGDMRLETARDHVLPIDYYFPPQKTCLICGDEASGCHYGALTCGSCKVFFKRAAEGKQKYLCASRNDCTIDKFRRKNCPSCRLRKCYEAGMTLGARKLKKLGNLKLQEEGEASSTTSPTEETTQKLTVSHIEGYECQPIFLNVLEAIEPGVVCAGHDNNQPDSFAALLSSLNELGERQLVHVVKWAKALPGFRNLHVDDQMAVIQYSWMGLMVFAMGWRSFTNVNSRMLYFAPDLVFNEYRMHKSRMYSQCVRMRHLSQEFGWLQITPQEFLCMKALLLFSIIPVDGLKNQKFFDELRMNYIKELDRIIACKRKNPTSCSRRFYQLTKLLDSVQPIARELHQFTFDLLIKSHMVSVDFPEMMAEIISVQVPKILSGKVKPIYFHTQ
Thyrotropin receptor (Homo sapiens), sequence (P16473 whole entry, looked up): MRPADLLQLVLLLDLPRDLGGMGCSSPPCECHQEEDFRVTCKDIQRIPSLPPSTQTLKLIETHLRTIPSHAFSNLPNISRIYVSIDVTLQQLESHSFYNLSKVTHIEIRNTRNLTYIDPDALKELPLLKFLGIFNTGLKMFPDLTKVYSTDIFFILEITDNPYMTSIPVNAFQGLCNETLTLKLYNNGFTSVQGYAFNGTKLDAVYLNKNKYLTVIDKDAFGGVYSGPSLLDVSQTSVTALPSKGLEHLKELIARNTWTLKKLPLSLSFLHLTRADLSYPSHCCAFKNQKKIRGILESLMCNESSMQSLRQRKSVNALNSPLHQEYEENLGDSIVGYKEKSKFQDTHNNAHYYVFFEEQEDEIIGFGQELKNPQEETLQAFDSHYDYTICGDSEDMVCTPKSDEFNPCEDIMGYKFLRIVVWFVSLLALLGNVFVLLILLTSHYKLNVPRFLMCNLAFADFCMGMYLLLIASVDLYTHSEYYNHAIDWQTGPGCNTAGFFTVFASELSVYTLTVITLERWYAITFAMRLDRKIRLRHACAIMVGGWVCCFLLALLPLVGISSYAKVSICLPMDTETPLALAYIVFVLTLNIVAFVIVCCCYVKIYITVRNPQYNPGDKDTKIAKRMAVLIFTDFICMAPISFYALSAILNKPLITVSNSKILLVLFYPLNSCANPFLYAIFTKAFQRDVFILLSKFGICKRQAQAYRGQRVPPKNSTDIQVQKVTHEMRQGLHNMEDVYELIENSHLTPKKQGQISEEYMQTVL

Take `CCN(CC)C(C)C(=O)c1ccccc1` (stereo unspecified): the Potency entry in [1], in [2], in [3], in assay [4], in assay [5] and in assay [6] was “inactive” each time. For the same molecule, the Potency entry in [7] is “inactive”.

For the molecule `C[C@]12CC[C@H]3[C@@H](CCC4=CC(=O)CC[C@@]43C)[C@@H]1CC[C@@H]2C(=O)O`, the Potency result in assay [1], in assay [2], in assay [3], in assay [4], in assay [5] and in assay [6] was “inactive” in each case. In assay [8], the result was inactive.

As for `CN1CCC(N(Cc2ccccc2)c2ccccc2)CC1`, the values for the Potency in [1] and in [3] were 18.8 µM (active) and 13.3 µM (active), respectively. Also, the result in assay [8] was inactive. Also, the Potency result in [2], in assay [6] and in [9] was “inactive” each time.

`Cc1nc(N)nc(N)n1`: the Potency result in assay [1], in assay [2], in [3], in assay [5], in assay [6] and in assay [7] was “inactive” each time.
